About 420 (8.8%) of roughly 4,800 compounds showed an effect of 50% or more. What follows is part of a selection rich in strong results, with near analogues and random picks from the rest.
Test system: Plasmodium falciparum
Test: Confirmatory screen in NF54 nanoGlo assay, in single point, at 2uM, 72h
Assay type: functional, Erythrocyte
Details: timepoint 72 hour

In order of falling “% Inhibition” value:
1. Cc1cnccc1N1CCCN(Cc2ccccc2OCCN2CCN(C)CC2)CC1  99%
2. CN1CCN(CC2CCN(c3ccnc4ccccc34)CC2)CC1  99%
3. COc1ccc2c(N3CC[C@H](CN4CCCC4)C3)ccnc2c1  99%
4. C[C@@H](CNC1CCN(C2CCN(C)CC2)CC1)c1cccc(Cl)c1  98%
5. COc1cc2nc(-c3ccc(F)c4cccnc34)nc(N)c2cc1OC  98%
6. COCCCN1CCC(Nc2ncnc3cc(C)c(C)cc23)CC1  97%
7. COc1ccc2nc(C)cc(NCc3cccc(NC(=O)c4ccco4)c3)c2c1  96%
8. CCOc1cc(C(=O)NC2CCN(CC3CCCC3)CC2)cc(-c2ccccc2)c1OC  95%
9. COC(=O)c1cn(CCNc2ccnc3cc(Cl)ccc23)cc2c(O)nnc1-2  95%
10. Cc1cnccc1NCCNCc1cccc(OCCCCN2CCOCC2)c1  95%
11. Cc1cccc(Nc2ccnc(Nc3ccc(N4CCN(C)CC4)cc3)n2)c1  93%
12. Cc1ocnc1CNC[C@H](O)c1ccc(Cl)c(Cl)c1  89%
13. Fc1ccc(-n2cc(CNCCC3CCN(c4ccncc4)CC3)cn2)cc1  88%
14. COc1ccc2c(C)cc(NCCCN3CCC[C@H](C(N)=O)C3)nc2c1  87%
15. COC(CN(Cc1nc(N)nc(Nc2ccc(C)cc2)n1)Cc1nc(N)nc(Nc2ccc(C)cc2)n1)OC  84%
16. c1ccc2c(CNCCC3CCN(c4ccncc4)CC3)csc2c1  77%
17. COCCNc1nc(N[C@@H](C)c2ccccc2)c2ccccc2n1  63%
18. CN(C)C1(CNc2nc(C(F)(F)F)nc3cc(F)ccc23)CCCCCC1  61%
19. Cc1cnccc1NCCNCc1cnc(N2CCCCC2)nc1  61%
20. Cc1ccn2cc(-c3ccc(N4CCC(NCc5cccnc5)CC4)cc3)nc2c1  60%
21. COCCN1CC[C@H](CNC2CCN(c3ncc4ccc(F)cc4n3)CC2)C1  59%
22. CCCc1cccc(CNC2CCN(C3CCN(C)CC3)CC2)c1  58%
23. Cc1nc2ccc(CNC3CCN(c4ccc(F)c(F)c4)CC3)cc2[nH]1  56%
24. O=C(CCc1nnc(-c2ccc(-c3ccccc3)cc2)o1)NC[C@@H]1CCCN2CCCC[C@H]12  56%
25. CN(c1ccccc1)c1ccc(CN2CCN([C@H]3CCNC3)CC2)cc1  54%
26. CN(C)C1(CNc2nc(C(F)(F)F)nc3cc4c(cc23)OCO4)CCCCCC1  49%
27. O=C(NCc1cccc(-c2cccnc2)c1)N[C@H]1CCN(C2CCCCC2)C1  48%
28. c1cncc(-c2ccc(CNC3CCN(Cc4cccs4)CC3)cc2)c1  45%
29. N[C@H]1CC[C@@H](NC2CCN(c3ccc(F)c(F)c3)CC2)CC1  45%
30. CCc1ccc2ncnc(NCCCN3CCN(CCO)CC3)c2c1  43%
31. C[C@H](Nc1nc(N)c2ccccc2n1)c1cccc(-n2cncn2)c1  36%
32. CN1CCN(CCCCNC2CC3CCC(C2)N3Cc2ccccc2)CC1 (configuration not stated)  34%
33. CN1CCN(CCNC2CCN3CCCC3C2)C(c2ccccc2)C1 (configuration not stated)  32%
34. COc1ccc(-c2cc(-c3ccccc3O)n([C@@H]3C(=O)Nc4ccc(Br)cc43)n2)cc1  31%
35. Cc1cc(NCCCN2CCC[C@H](O)C2)c2cc(F)ccc2n1  28%
36. OCCN1CCC(NCCc2cc(Cl)cc(Cl)c2)CC1  28%
37. CC(C)(C)n1ncc2c(NCc3ccc4cccnc4c3O)ncnc21  27%
38. CNc1nc(N2CCN(CC(=O)NC3CCCCC3)CC2)nc2ccccc12  23%
39. CCN1CCN(c2ccccc2CNCCC2CCN(C)CC2)CC1  18%
40. Fc1ccc(N2CCC(N[C@@H]3COC4(CCNCC4)C3)CC2)cc1F  13%
41. COCCN1CCC[C@H](CNCc2cnn(-c3ccc4ccccc4c3)c2)C1  12%
42. Cc1cc(N2CC3COCCC3(C(=O)O)C2)nc2ccc(F)cc12 (configuration not stated)  -2%

Reference: ChEMBL document CHEMBL5308541, “MAIP: An Open-Source Tool to Enrich High-Throughput Screening Output and Identify Novel, Druglike Molecules with Antimalarial Activity” (ACS Med Chem Lett, 2023)
